Cycloheximide cs = counter-screen for Shiga toxin inhibitors: cycloheximide protein synthesis inhibition | max response, % | 300,000 tested, 12% active | AID 2314 | cell reporter, cycloheximide protein synthesis inhibition counterscreen; in the data active = max response mostly above about 13%, no sharp cut-off; inactive = mostly below about 14%; also: read at 38.3 µM for the half of the compounds with a filed dose; 0% is about no effect
HCV inhibitor = inhibitors of hepatitis C virus infection. Huh7.5.1 HCVcc-Cre infection, luciferase reporter, 44 h. Potency, µM (titrated, usually from 41.8 µM), inactives show at the highest dose activity change, negative = inhibition, hits mostly inhibitors. 340,000 tested, 3.4% active. AID 651820; also: potency is read from the fitted curve at half-maximal effect; % is scaled to controls: 0 for no effect and ±100 for the full control effect
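A cell-based infection assay in which seeded cells (1,000 per well) receive test compound after 4 h, are inoculated with HCVcc-Cre at approximately 0.5 moi, and are incubated 44 h before luminescence detection.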
Pf growth 48h = P. falciparum growth inhibition at 48 hours (one generation). P. falciparum luciferase growth in erythrocytes, 48 h. Potency, µM (highest dose often 28.7 µM), for the others: at the highest dose activity change, negative = inhibition, most hits filed as inhibitors. 310,000 tested, 5.9% active. AID 504832; also: potency is read from the fitted curve at half-maximal effect; % is scaled to controls: 0 for no effect and ±100 for the full control effect
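First compound was added to culture medium, then infected red cells at 0.1% parasitemia and 2% hematocrit (final). After incubation at 37 C under 5% CO2, luciferase detection reagent was dispensed and light output recorded.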
AMA1 RON2 block = inhibitors of Plasmodium falciparum AMA1-RON2 interaction | AlphaScreen AMA1-biotinylated RON2 peptide binding | AID 720542 | Potency, µM (doses to about 58.2 µM), for the others: top-dose activity change, negative = inhibition, hits mostly inhibitors | 360,000 tested, 0.2% active;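 also: potency is read from the fitted curve at half-maximal effect; 0% = vehicle wells and -100% = peptide control; nearly all actives have a fitted effect of over 45% in size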
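AMA1 (3D7) with his tag at 25 nM final met compounds first, then biotinylated RON2 peptide at 25 nM; detection used donor plus acceptor beads, 10 µg/mL apiece, read by AlphaScreen after 30 min at room temperature.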
Shiga inhibitor = Shiga toxin inhibition; Vero cells, Shiga toxin protein synthesis inhibition reporter; inhibition, % at 38.7 µM; 290,000 tested, 9.2% active; AID 2315; in the data active = inhibition mostly above about 28%, no sharp cut-off; inactive = mostly below about 43%; also: 0% is about no effect
Pf growth 96h = inhibits malaria parasite growth, 96 h; P. falciparum luciferase reporter growth, 96 h; 320,000 tested, 6.9% active; AID 504834; Potency, µM (titrated, usually from 28.7 µM), for the others: at the highest dose activity change, negative = inhibition, hits mostly inhibitors; also: potency is read from the fitted curve at half-maximal effect; % is scaled to controls: 0 for no effect and ±100 for the full control effect
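Infected RBCs, 2% Hct / 0.05% parasitemia final; luciferase-reporter P. falciparum; cpd 96 h, 37 C, 5% CO2; luciferase detection reagent; luminescence.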
The depositor's hits bear a star. A selection: hits, their analogues and other compounds. The true share with any hit is near 21%. Unless noted, calls follow the shape of the dose curve; as a rule, active = well fitted curve in the direction sought with a large enough effect; inconclusive = small, poorly fitted or top-dose-only effect, or another doubt; inactive = no such curve, though single readings can be large; an effect the other way counts as inactive or inconclusive.

`COc1ccc(N=c2oc3ccccc3cc2C(=O)Nc2ccccn2)cc1OC` gave Cycloheximide cs 52*, Pf growth 48h 70%, Shiga inhibitor 98* and Pf growth 96h inconclusive.
Screening CC[C@]12c3[nH]c4ccc(OC)cc4c3CCN1C(=O)C(CC(=O)NCCCn1ccnc1)C[C@@H]2C(=O)N1CCN(C(=O)c2ccco2)CC1 (stereo partly specified) returned HCV inhibitor 13% and AMA1 RON2 block -5%.
For CCOC(=O)C1=C(O)/C(=C/c2cn(CC(=O)N3CCCC3)c3ccccc23)SC1=Nc1ccccc1 the results were Cycloheximide cs 1, HCV inhibitor 11µM*, Pf growth 48h 4.7µM*, AMA1 RON2 block -3%, Shiga inhibitor -2 and Pf growth 96h 3.3µM*.
Cc1ccccc1/C=N/N1CCN(c2ccccc2)CC1 was read as Cycloheximide cs 50*, HCV inhibitor 20%, Pf growth 48h 61%, AMA1 RON2 block inconclusive, Shiga inhibitor 103* and Pf growth 96h -19%.
CC(=NCCCN(C)C)C1=C(O)c2ccccc2C1=O was read as Cycloheximide cs 31, HCV inhibitor 3%, Pf growth 48h 30%, AMA1 RON2 block -1%, Shiga inhibitor 84 and Pf growth 96h 0%.
For COc1ccc(OC)c2sc(NC(=O)c3ccc(Cl)s3)nc12 the results were Cycloheximide cs 4, HCV inhibitor 8%, AMA1 RON2 block 26%, Shiga inhibitor 5 and Pf growth 96h 50%.
Screening CN1CCN(C(=O)CCN2C(=O)/C(=C\c3ccc(Cl)cc3Cl)SC2=S)CC1 returned Cycloheximide cs 20, HCV inhibitor 0%, Pf growth 48h 10µM*, AMA1 RON2 block -28%, Shiga inhibitor 3 and Pf growth 96h 3.3µM*.
Screening O=C(Nc1ccc2sccc2c1)c1ccc(Cl)s1 returned Cycloheximide cs 33*, HCV inhibitor inconclusive, Pf growth 48h 25%, AMA1 RON2 block 0%, Shiga inhibitor 39* and Pf growth 96h 107%.
CCOC(=O)CSc1nc(N)c2c3c(sc2n1)CCCC3 was read as Cycloheximide cs 25*, HCV inhibitor -26%, AMA1 RON2 block 11%, Shiga inhibitor 51 and Pf growth 96h 31%.
For CCCc1nc(NCCO)c(C#N)c2c1CCCC2 the results were Cycloheximide cs -2, HCV inhibitor inconclusive, Pf growth 48h 20%, AMA1 RON2 block -14%, Shiga inhibitor -8 and Pf growth 96h -2%.
For CCc1nc2ccc(C(=O)N3CCN(C(=O)c4ccco4)CC3)cn2c1N(C)Cc1nccn1C the results were AMA1 RON2 block 16%.
Screening COc1ccc(NC(=O)c2ccc(-c3ccc(OC)cc3)s2)cc1 returned Cycloheximide cs 20, HCV inhibitor -15%, Pf growth 48h 26%, AMA1 RON2 block 6%, Shiga inhibitor 72* and Pf growth 96h inconclusive.
`CCN(CC1CCCO1)C(=O)c1cc(COc2ccc(OC)cc2Cl)on1` (stereo unspecified) gave Cycloheximide cs 16*, HCV inhibitor -18%, Pf growth 48h -2%, AMA1 RON2 block 17%, Shiga inhibitor 14 and Pf growth 96h inconclusive.
For [O-]C(=C(C(=S)Nc1cccc2ccccc12)[n+]1cccc(CO)c1)c1ccc(Cl)s1 the results were HCV inhibitor 7.9µM* and AMA1 RON2 block -11%.
For CC(=O)C[C@H](O)CC(=O)[C@@H]1OC(=O)CCCCC/C=C/Cc2ccccc21 the results were HCV inhibitor -10% and AMA1 RON2 block 9%.
For COc1ccc2cc(CN(Cc3cccnc3)Cc3nnnn3Cc3ccccc3)c(=O)[nH]c2c1 the results were Cycloheximide cs -5, HCV inhibitor 10%, Pf growth 48h inconclusive, AMA1 RON2 block 1%, Shiga inhibitor -12 and Pf growth 96h -36%.

Screening data as filed in PubChem BioAssay.
